Assay [1] can be described thus: qHTS assay to identify small molecule antagonists of the estrogen receptor alpha (ER-alpha) signaling pathway using the BG1 cell line in the presence of 0.1 nM 17-beta-estradiol - cell viability counter screen (AID 1259241). Note: nearly all actives have a fitted effect of over 40% in size. In outline:
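The cell line endogenously expresses full-length ER-alpha and carries four EREs driving luciferase. Cells are cultured 5 days hormone-free, treated 22 hr with compounds and 0.1 nM estradiol, then viability is read by fluorescence.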
Background: In qHTS, concentration-response curves come from the screen itself.

Assay [2] can be described thus: qHTS assay to identify small molecule antagonists of the androgen receptor (AR) signaling pathway using the MDA cell line in the presence of 0.5 nM R1881 - cell viability counter screen (AID 1259242). Note: nearly all actives have a fitted effect of over 45% in size. Summed up:
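Human breast carcinoma MDA-kb2 cells, cultured without CO2, receive compounds alongside 0.5 nM (final) R1881 agonist. After 16 hr at 37C, viability is taken as live-cell protease signal.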

The target of assay [3] is Androgen receptor (Homo sapiens) (UniProt P10275). The assay can be described thus: qHTS assay to identify small molecule antagonists of the androgen receptor (AR) signaling pathway using the MDA cell line in the presence of 0.5 nM R1881 (AID 1259243). Note: nearly all actives have a fitted effect of over 50% in size. Note: potency is the fitted concentration of half-maximal effect. Summed up:
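Cells: MDA-kb2 (MMTV-luc). Stimulus: 0.5 nM R1881. Time: 16 hr, 37C, no CO2. Detection: ONE-Glo luminescence after 30 min at RT.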

Assay [4] can be described thus: qHTS assay to identify small molecule HDAC inhibitors (AID 1259364). Note: potency is the fitted concentration of half-maximal effect.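 Note: wild-type HCT-116 cells with endogenous class I/II HDAC activity; nearly all actives have a fitted effect of over 45% in size.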 In outline:
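After a 2 hr compound incubation (37C, 5% CO2), HCT-116 cells seeded at 1,500/well the day before received HDAC-Glo reagent; signal read as luminescence after 30 min at room temperature.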

A short description of assay [5]: qHTS assay to identify small molecule agonists of the sonic hedgehog signaling (Shh) pathway - cell viability counter screen (AID 1259366). Note: nearly all actives have a fitted effect of over 50% in size. Note: potency is the fitted concentration of half-maximal effect. In outline:
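Viability measured fluorometrically (CellTiter-Fluor, 1hr, 37C) in 3T3 Gli1-Luc reporter cells after 23hr compound exposure within a 24hr incubation at 37C/5% CO2.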

Assay [6] is described as follows: qHTS assay to identify small molecule antagonists of the sonic hedgehog signaling (Shh) pathway - cell viability counter screen (AID 1259367). Note: nearly all actives have a fitted effect of over 55% in size. In outline:
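Tox21 library chemicals were tested on a Gli1-Luc NIH/3T3 clone (2,000 cells/well) stimulated by conditioned medium; viability was quantified as fluorescence from CellTiter-Fluor reagent added at 23 hr.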

Assay [7] in a line: qHTS assay to identify small molecule agonists of the sonic hedgehog signaling (Shh) pathway (AID 1259368; calls by dose curve;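 note: NIH/3T3-derived 3T3Gli1-Luc cells carrying a stable Gli1-driven firefly luciferase reporter; series mostly up to about 92 µM; nearly all actives have a fitted effect of over 15% in size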). In outline:
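Stable NIH/3T3 Gli1-Luc reporter clone; 24 hr cpd exposure after a 4 hr settling period; luminescence endpoint.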

A short description of assay [8]: qHTS assay to identify small molecule agonists of the androgen receptor (AR) signaling pathway in the presence of an antagonist - cell viability counter screen (AID 1259379).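 Note: MDA-kb2 human breast cancer cells carrying an MMTV luciferase reporter; series mostly up to about 92 µM; nearly all actives have a fitted effect of over 25% in size.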 In outline: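 Counter screen for cell viability run in parallel with the AR agonist-mode luciferase assay. MDA-kb2 cells were co-treated with nilutamide (3.0uM final) and compounds, then incubated 16 hr at 37C, and CellTiter-Fluor fluorescence was measured.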

A short description of assay [9]: qHTS assay to identify small molecule agonists of the estrogen receptor beta (ER-beta) signaling pathway - cell viability counter screen (AID 1259380). Note: nearly all actives have a fitted effect of over 30% in size. Note: potency is the fitted concentration of half-maximal effect. Summed up: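 In this qHTS counter screen, HEK293T cells carrying an ER-beta/UAS beta-lactamase reporter, grown in 2% charcoal-stripped FBS, received compound for 16 hr; ATP-based CellTiter-Glo luminescence was then read after 30 min at room temperature.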

The target of assay [10] is Androgen receptor (Homo sapiens) (UniProt P10275). The assay can be described thus: qHTS assay to identify small molecule agonists of the androgen receptor (AR) signaling pathway in the presence of an antagonist (AID 1259381; calls by dose curve; note: nearly all actives have a fitted effect of over 15% in size; note: potency is the fitted concentration of half-maximal effect). Summed up: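 AR antagonist background: nilutamide 3.0uM final. Cell line: MDA-kb2, MMTV-driven luciferase, responsive to both AR and GR. Exposure 16hr, 37C, no CO2; ONE-Glo luminescence.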

A short description of assay [11]: qHTS assay to identify small molecule antagonists of the estrogen receptor beta (ER-beta) signaling pathway - cell viability counter screen (AID 1259382). Note: nearly all actives have a fitted effect of over 55% in size. Note: potency is the fitted concentration of half-maximal effect. In outline:
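HEK293T ER-beta-UAS-bla, 2% charcoal-stripped FBS; compounds + 1nM E2 16 hr 37C; CellTiter-Glo luminescence, 30 min RT.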

Assay [12] can be described thus: qHTS assay to identify small molecule agonists or antagonists of the thyroid stimulating hormone receptor (TSHR) signaling pathway - wild type cell line counter screen (AID 1259384; calls by dose curve). Summed up:
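Wild-type Hek293 cells, 800/well, 18 h at 37C, then compound with Ro20-1724 for 30 min RT. cAMP by HTRF (cAMP-d2/anti-cAMP cryptate), 1 h RT, fluorescence read. 15 concentrations, triplicates.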

In assay [13] the target is Estrogen receptor (Homo sapiens) (UniProt P03372). Description: qHTS assay to identify small molecule antagonists of the estrogen receptor alpha (ER-alpha) signaling pathway using the BG1 cell line in the presence of 0.1 nM 17-beta-estradiol (AID 1259244). Note: nearly all actives have a fitted effect of over 50% in size. In outline:
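Seeding of stripped-serum-adapted VM7Luc4E2 cells, 24 h attachment, compound transfer, then 0.1 nM final 17beta-estradiol; after 22 h incubation, ONE-Glo reagent and luminescence reading.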

Assay [14] in a line: qHTS assay to identify small molecule HDAC inhibitors - cell viability counter screen (AID 1259365). Note: series mostly up to about 92 µM; nearly all actives have a fitted effect of over 50% in size. In outline: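 Viability readout: CellTiter-Glo luminescence. Wild-type HCT-116 cells, 2hr compound treatment following overnight attachment at 37 C.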
The nature of assay [15]: qHTS assay to identify small molecule antagonists of the sonic hedgehog signaling (Shh) pathway (AID 1259369; calls by dose curve; note: nearly all actives have a fitted effect of over 45% in size; note: potency is the fitted concentration of half-maximal effect). Summed up: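 Gli1 transcriptional reporter (firefly Luc) in NIH/3T3 background, conditioned-medium activated. 24hr exposure, luminescence endpoint.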
The target of assay [16] is Estrogen receptor (Homo sapiens) (UniProt P03372). The assay can be described thus: qHTS assay to identify small molecule agonists of the estrogen receptor alpha (ER-alpha) signaling pathway in the presence of an antagonist (AID 1259383; calls by dose curve; note: top concentration of the series differs between compounds; nearly all actives have a fitted effect of over 15% in size). Summed up:
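ER-alpha agonism measured under antagonist challenge: 10.0nM ICI-182,780 (final) plus compound, 15 concentrations, 22hr, VM7Luc4E2 ERE-luciferase cells. Read by luminescence.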

Assay [17] addresses Thyrotropin receptor (Homo sapiens) (UniProt P16473). Description: qHTS assay to identify small molecule antagonists of the thyroid stimulating hormone receptor (TSHR) signaling pathway (AID 1259385; calls by dose curve; note: nearly all actives have a fitted effect of over 20% in size; note: potency is the fitted concentration of half-maximal effect). Summed up: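 TSHR-HEK293 cells (800/well) plated 18 h, then compounds with Ro20-1724 and TSH at 1.5 ng/mL final, 30 min at room temperature. cAMP quantified by HTRF (cAMP-d2/anti-cAMP-cryptate, 1 h); 15 concentrations in triplicate.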

Assay [18] addresses Estrogen receptor beta (Homo sapiens) (UniProt Q92731). Description: qHTS assay to identify small molecule antagonists of the estrogen receptor beta (ER-beta) signaling pathway (AID 1259378; active = well fitted inhibition curve with a large enough effect in the signal ratio in the repeat runs, not every such curve was filed as active; the % refers to the signal ratio). Summed up:
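ER-beta-UAS-bla HEK293T cells in 2% charcoal-stripped FBS medium treated with compound plus 1nM final 17-beta-estradiol for 16 hr at 37C. Beta-lactamase reporter read by FRET substrate fluorescence after 2 hours at room temperature.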

For assay [19] the target is unchanged. Description: qHTS assay to identify small molecule agonists of the estrogen receptor beta (ER-beta) signaling pathway (AID 1259377; active = well fitted activation curve with a large enough effect in the signal ratio in the repeat runs, not every such curve was filed as active; the % refers to the signal ratio). Summed up:
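A UAS-controlled beta-lactamase reporter in ER-beta-UAS-bla HEK293T cells reports receptor activation. Compounds act for 16 hr at 37C in 2% charcoal-stripped serum, and a FRET substrate is read by fluorescence after 2 hours.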

Values joined by “and” are separate entries in the source; they are usually repeats but may differ in a detail not shown here. Equal values may be shown once. Inconclusive results are not listed. Some structures have more than one record in an assay (separate samples or runs), and their calls can disagree. Active and inactive are the calls of the source. Unless noted, calls come from the whole dose curve; as a rule, active = well fitted curve in the direction sought with a large enough effect in the repeat runs; inconclusive = weak or mixed curves; inactive = no such curve, though single readings can be large; an effect the other way counts as inactive or inconclusive.

Chain of Thyrotropin receptor (Homo sapiens) (P16473 whole entry, looked up): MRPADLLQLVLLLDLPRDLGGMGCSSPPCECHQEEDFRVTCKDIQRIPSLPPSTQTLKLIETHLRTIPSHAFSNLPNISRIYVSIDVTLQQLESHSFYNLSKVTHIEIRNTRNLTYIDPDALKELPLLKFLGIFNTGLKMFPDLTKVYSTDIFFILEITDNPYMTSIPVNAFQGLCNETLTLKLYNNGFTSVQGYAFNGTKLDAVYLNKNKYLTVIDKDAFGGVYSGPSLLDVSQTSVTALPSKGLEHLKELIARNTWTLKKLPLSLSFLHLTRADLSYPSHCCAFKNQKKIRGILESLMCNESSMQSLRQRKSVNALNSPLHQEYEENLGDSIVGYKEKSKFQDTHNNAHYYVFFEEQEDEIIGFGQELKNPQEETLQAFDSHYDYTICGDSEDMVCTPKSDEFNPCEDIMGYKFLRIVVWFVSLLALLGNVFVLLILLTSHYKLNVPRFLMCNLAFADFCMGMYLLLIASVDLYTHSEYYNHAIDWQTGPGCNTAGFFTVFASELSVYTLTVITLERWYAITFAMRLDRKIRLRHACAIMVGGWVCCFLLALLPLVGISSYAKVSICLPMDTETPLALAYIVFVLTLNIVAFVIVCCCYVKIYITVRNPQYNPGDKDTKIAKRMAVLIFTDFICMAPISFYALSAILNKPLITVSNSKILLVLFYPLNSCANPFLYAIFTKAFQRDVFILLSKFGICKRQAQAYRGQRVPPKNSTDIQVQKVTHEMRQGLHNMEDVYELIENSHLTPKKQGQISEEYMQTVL
Chain of Estrogen receptor (Homo sapiens) (P03372 whole entry, looked up): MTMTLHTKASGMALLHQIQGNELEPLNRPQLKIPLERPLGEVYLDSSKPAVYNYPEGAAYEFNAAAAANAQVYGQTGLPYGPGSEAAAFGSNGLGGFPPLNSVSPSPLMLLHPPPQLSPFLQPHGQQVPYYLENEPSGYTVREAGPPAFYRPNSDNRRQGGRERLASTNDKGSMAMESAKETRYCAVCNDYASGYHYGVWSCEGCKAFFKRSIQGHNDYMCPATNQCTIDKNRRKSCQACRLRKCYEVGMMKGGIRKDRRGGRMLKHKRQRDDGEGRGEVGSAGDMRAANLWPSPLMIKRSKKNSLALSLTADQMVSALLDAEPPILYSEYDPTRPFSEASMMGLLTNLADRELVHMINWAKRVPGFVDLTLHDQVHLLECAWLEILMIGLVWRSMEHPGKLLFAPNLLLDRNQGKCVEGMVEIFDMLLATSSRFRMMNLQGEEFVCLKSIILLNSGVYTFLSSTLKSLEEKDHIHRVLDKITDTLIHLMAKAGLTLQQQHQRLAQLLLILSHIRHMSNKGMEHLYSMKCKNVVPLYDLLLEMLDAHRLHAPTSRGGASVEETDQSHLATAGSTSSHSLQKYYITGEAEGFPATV
Chain of Androgen receptor (Homo sapiens) (P10275 whole entry, looked up): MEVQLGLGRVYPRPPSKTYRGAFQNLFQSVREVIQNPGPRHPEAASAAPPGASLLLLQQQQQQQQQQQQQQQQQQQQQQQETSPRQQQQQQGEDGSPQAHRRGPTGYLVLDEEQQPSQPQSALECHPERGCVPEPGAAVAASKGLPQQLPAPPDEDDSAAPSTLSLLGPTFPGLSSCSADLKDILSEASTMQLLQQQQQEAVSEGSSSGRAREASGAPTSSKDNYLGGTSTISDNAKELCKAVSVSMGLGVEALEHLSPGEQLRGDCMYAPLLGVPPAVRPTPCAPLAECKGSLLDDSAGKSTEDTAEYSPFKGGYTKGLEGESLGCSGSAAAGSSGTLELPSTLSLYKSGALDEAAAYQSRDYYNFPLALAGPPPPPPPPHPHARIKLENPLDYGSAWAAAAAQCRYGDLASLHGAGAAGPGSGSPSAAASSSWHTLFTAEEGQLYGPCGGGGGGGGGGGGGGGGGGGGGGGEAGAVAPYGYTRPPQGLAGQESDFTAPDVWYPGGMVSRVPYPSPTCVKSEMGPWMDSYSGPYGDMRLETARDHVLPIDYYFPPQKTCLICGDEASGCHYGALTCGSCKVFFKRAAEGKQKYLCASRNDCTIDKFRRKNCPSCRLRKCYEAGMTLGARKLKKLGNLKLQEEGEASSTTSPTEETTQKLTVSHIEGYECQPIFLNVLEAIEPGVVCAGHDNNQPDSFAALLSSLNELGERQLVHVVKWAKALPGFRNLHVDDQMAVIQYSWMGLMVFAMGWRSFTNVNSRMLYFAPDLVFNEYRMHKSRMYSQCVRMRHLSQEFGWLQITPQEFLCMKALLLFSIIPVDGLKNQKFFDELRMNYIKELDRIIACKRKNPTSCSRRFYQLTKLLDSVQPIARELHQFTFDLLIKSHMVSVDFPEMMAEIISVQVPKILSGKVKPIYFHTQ
Chain of Estrogen receptor beta (Homo sapiens) (Q92731 whole entry, looked up): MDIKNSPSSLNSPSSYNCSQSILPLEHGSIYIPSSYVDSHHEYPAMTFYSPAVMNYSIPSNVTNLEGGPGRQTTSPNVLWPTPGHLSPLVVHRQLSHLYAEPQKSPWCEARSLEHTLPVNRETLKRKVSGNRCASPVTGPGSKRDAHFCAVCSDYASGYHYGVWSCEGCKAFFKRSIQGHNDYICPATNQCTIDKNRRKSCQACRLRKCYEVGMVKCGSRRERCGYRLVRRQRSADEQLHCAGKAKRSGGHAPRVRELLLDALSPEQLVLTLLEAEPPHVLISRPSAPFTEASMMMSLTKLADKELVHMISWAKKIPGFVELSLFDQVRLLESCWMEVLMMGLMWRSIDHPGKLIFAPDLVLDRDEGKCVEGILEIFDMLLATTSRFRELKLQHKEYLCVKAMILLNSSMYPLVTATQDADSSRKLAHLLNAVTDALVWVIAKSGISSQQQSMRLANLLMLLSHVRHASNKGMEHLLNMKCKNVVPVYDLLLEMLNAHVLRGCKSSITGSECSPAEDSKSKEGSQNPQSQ

`C[C@]12CC[C@H](O)C[C@H]1CC[C@@H]1[C@@H]2C[C@@H](O)[C@]2(C)[C@@H](C3=CC(=O)OC3)CC[C@]12O`: the Potency result in [1], in assay [2], in assay [3], in assay [4], in [5] and in assay [6] was “inactive” in each case. Moreover, the Potency entry in assay [7] and in assay [8] was “inactive” each time. Further, the Potency in [9] was 1.09 µM (active); in assay [10] it was 2.73 µM (active); in assay [11] it was 770 nM (active). Moreover, in assay [12], the call was inactive.
`CCOC(=O)OC1=C(c2cc(C)ccc2C)C(=O)NC12CCC(OC)CC2` (stereo not given): the Potency entry in assay [1], in assay [2], in [13], in assay [4], in assay [14] and in assay [5] was “inactive” throughout. For the same compound, the Potency result in assay [6], in assay [7], in assay [8], in assay [11] and in [16] was “inactive” each time. For the same compound, the Potency in assay [15] is 17.2 µM (active). The compound was classed as inactive in [12].
For `CC(=O)/C=C/c1ccc2c(c1)OCO2`, the Potency entry in [1], in [2], in [7], in assay [9], in assay [10] and in [11] was “inactive” throughout. In assay [17], the Potency result is “inactive”. Further, the Potency was 68.9 µM (active) in [3], 27.4 µM (active) in assay [4] and 17.3 µM (active) in assay [15].
Take `C[C@@H]1O[C@@H](O[C@@H]2C=C3CC[C@@H]4[C@H](CC[C@]5(C)[C@@H](c6ccc(=O)oc6)CC[C@]45O)[C@@]3(C)CC2)[C@H](O)[C@H](O)[C@H]1O`: the Potency result in assay [1], in assay [2], in assay [3], in assay [4], in assay [5] and in [6] was “inactive” in each case. In assay [8], the Potency entry is “inactive”. Also, the Potency in assay [15] was 16.8 µM (active); in [9] it was 0.0094 µM (active); in assay [10], 0.0298 µM (active); in assay [11], 9.4 nM (active); in [17], 0.298 µM (active). In addition, the call in [12] was inactive.
`CCCCCCCCCCBr`: the Potency entry in assay [1], in assay [2], in assay [13], in assay [4], in assay [14] and in [5] was “inactive” each time. The Potency entry in assay [6], in [7], in assay [15], in assay [18], in assay [8] and in assay [9] was “inactive” throughout. In addition, the Potency entry in [11] and in assay [16] was “inactive” throughout.
As for `CC(C)(C)OO`, the Potency result in [1], in [2], in assay [3], in assay [4], in assay [14] and in [5] was “inactive” each time. Besides, the Potency entry in [6], in assay [7], in assay [18], in [8], in [9] and in assay [10] was “inactive” each time. Also, the Potency result in assay [11] and in assay [17] was “inactive” in each case. Moreover, the compound was called inactive in [12].
For `CCCCCCCCCCCCCN1CC(C)OC(C)C1` (stereo not given), the Potency entry in assay [1], in assay [2], in assay [13], in assay [4], in assay [14] and in assay [5] was “inactive” in each case. The Potency entry in assay [6], in [7], in assay [15], in assay [19], in assay [18] and in [8] was “inactive” throughout. Also, the Potency entry in assay [11] and in [16] was “inactive” throughout. Moreover, in assay [12], the compound was called inactive.
Consider `CC(c1ccc(O)cc1)c1ccc(O)cc1`, for which the Potency entry in assay [1], in assay [2], in [13], in assay [4], in [14] and in [6] was “inactive” throughout. Also, the Potency entry in assay [7] and in [8] was “inactive” throughout. Besides, the Potency entry in assay [5] is “inactive and 61.1 µM (active)”; in assay [15], 22.8 µM (active) and inactive; in assay [9] it was 40.6 µM (active) and inactive; in assay [11], 45.5 µM (active) and inactive. The outcome in assay [12] was inactive.
Turning to `Cc1cc(C)c(C2=C(OC(=O)CC(C)(C)C)C3(CCCC3)OC2=O)c(C)c1`, the Potency result in assay [1], in [2], in [13], in assay [4], in [14] and in assay [5] was “inactive” in each case. Besides, the Potency result in assay [6], in assay [7], in assay [15], in [19], in assay [18] and in assay [8] was “inactive” in each case. In addition, the Potency result in assay [9], in [11] and in [16] was “inactive” each time.
